# Experimental data published in PubChem BioAssay (Tox21).
# Inconclusive results are not listed. Active and inactive are the calls of the source. Unless noted, calls follow the shape of the dose curve; as a rule, active = well fitted curve in the direction sought with a large enough effect in the repeat runs; inconclusive = weak or mixed curves; inactive = no such curve, though single readings can be large; an effect the other way counts as inactive or inconclusive.
# Test system: not listed separately
# Assay: qHTS assay to identify small molecule antagonists of the estrogen related receptor (ERR) signaling pathway (AID 1224819;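 also: luminescence from an ERR-driven luciferase reporter measured with One-Glo reagent; nearly all actives have a fitted effect of over 50% in size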)
# Conditions: ERR reporter cell line, luciferase inhibition; series mostly up to 46.1 µM; activity change, negative = inhibition: at the top concentration
# Procedure, shortened: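 ERR reporter cell line (NTP) plated at 2,000 cells/well, settled 6 h at 37C/5% CO2, then exposed to LOPAC compounds for 18 h at 37C. One-Glo luciferase luminescence read after 30 min at room temperature.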
# % is scaled to controls: 0 for no effect and ±100 for the full control effect.
row,Structure (SMILES),"activity change, negative = inhibition"
1,COc1ccc2[nH]c3c(c2c1)CCNC3,-2.88% (inactive)
2,CCCN(CCC)C1CCc2ccc(O)cc2C1 (stereo unspecified),11.4% (inactive)
3,c1ccc2c(N3CCNCC3)cccc2c1,11.3% (inactive)
4,CC(=O)OCC1=C(C(=O)[O-])N2C(=O)[C@@H](NC(=O)CCC[C@@H](N)C(=O)[O-])[C@H]2SC1.[Zn+2],9.09% (inactive)
5,CCCN(CCC)[C@@H]1CCc2cccc(O)c2C1,4.61% (inactive)
6,Oc1ccc2c3c1O[C@H]1c4[nH]c5ccccc5c4C[C@@]4(O)C(C2)N(CC2CC2)CCC314 (stereo partly specified),-10.2% (inactive)
7,C[N+](C)(C)CC#CCOC(=O)Nc1cccc(Cl)c1,11.3% (inactive)
8,C=CCN1CCC23c4c5ccc(O)c4O[C@H]2C(=O)CC[C@@]3(O)C1C5 (stereo partly specified),11.1% (inactive)
9,C[C@@H](N)Cc1cnc[nH]1,-4.2% (inactive)
10,O=C(O)Cc1cnc[nH]1,1.71% (inactive)
11,O=[N+]([O-])c1ccc2nc(N3CCNCC3)ccc2c1,15% (inactive)
12,NC(C(=O)O)c1cc(=O)[nH]o1 (stereo unspecified),0.394% (inactive)
13,CC(C)(O)[C@@H]1[C@H]2OC(=O)[C@@H]1[C@]1(O)C[C@H]3O[C@]34C(=O)O[C@H]2[C@]14C (tested in a mixture with another compound),13.4% (inactive)
14,CNCCc1ccc(O)c(O)c1,2.99% (inactive)
15,Cc1[nH]c2ccc(O)cc2c1CCN,6.19% (inactive)
16,CN(N=O)c1ccc(O)c(O)c1,-23.7% (inactive)
17,C#CCOC(=O)C1=CCCN(C)C1,45.7% (inactive)
18,NC(CP(=O)(O)O)C(=O)O (stereo unspecified),8.89% (inactive)
19,NCCc1c[nH]c2ccc(C(N)=O)cc12,14.5% (inactive)
20,NC(CCP(=O)(O)O)C(=O)O (stereo unspecified),9.49% (inactive)
21,Cc1sc2ccccc2c1CC1=NCCN1,-9.66% (inactive)
22,CC(C)Oc1cccnc1N(C)C1CCN(Cc2ccccc2)CC1,-22% (inactive)

# Test system: not listed separately
# Assay: qHTS assay to identify small molecule agonists of the estrogen related receptor (ERR) signaling pathway (AID 1224820); also: potency is read from the fitted curve at half-maximal effect
# Conditions: ERR reporter cell line, luciferase agonist mode; series mostly up to 46.1 µM; activation: at the top concentration
# Procedure, shortened: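 Luminescence readout (One-Glo, 30 min RT) from NTP-supplied ERR cell line exposed to compounds for 18 h at 37 C. Cells seeded 2,000 per well and pre-incubated 6 h before pin-tool compound transfer.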
Structure (SMILES),activation,Potency
COc1ccc2[nH]c3c(c2c1)CCNC3,-4.61% (inactive),–
CCCN(CCC)C1CCc2ccc(O)cc2C1 (stereo unspecified),13.9% (inactive),–
c1ccc2c(N3CCNCC3)cccc2c1,0.116% (inactive),–
CC(=O)OCC1=C(C(=O)[O-])N2C(=O)[C@@H](NC(=O)CCC[C@@H](N)C(=O)[O-])[C@H]2SC1.[Zn+2],11.8% (inactive),–
CCCN(CCC)[C@@H]1CCc2cccc(O)c2C1,3.36% (inactive),–
Oc1ccc2c3c1O[C@H]1c4[nH]c5ccccc5c4C[C@@]4(O)C(C2)N(CC2CC2)CCC314 (stereo partly specified),-11.8% (inactive),–
C[N+](C)(C)CC#CCOC(=O)Nc1cccc(Cl)c1,12.1% (inactive),–
C=CCN1CCC23c4c5ccc(O)c4O[C@H]2C(=O)CC[C@@]3(O)C1C5 (stereo partly specified),4.98% (inactive),–
C[C@@H](N)Cc1cnc[nH]1,-4.45% (inactive),–
O=C(O)Cc1cnc[nH]1,2.02% (inactive),–
O=[N+]([O-])c1ccc2nc(N3CCNCC3)ccc2c1,8.58% (inactive),–
NC(C(=O)O)c1cc(=O)[nH]o1 (stereo unspecified),7.29% (inactive),–
CC(C)(O)[C@@H]1[C@H]2OC(=O)[C@@H]1[C@]1(O)C[C@H]3O[C@]34C(=O)O[C@H]2[C@]14C (tested in a mixture with another compound),14.4% (inactive),–
CNCCc1ccc(O)c(O)c1,3.54% (inactive),–
Cc1[nH]c2ccc(O)cc2c1CCN,6.49% (inactive),–
CN(N=O)c1ccc(O)c(O)c1,-25.5% (inactive),–
C#CCOC(=O)C1=CCCN(C)C1,–,22 µM (active)
NC(CP(=O)(O)O)C(=O)O (stereo unspecified),14.3% (inactive),–
NCCc1c[nH]c2ccc(C(N)=O)cc12,17.7% (inactive),–
NC(CCP(=O)(O)O)C(=O)O (stereo unspecified),14.3% (inactive),–
Cc1sc2ccccc2c1CC1=NCCN1,-9.46% (inactive),–
CC(C)Oc1cccnc1N(C)C1CCN(Cc2ccccc2)CC1,-22.8% (inactive),–

# Test system: estrogen-related receptor alpha (ERRalpha) with PGC-1alpha coactivator, human
# Assay: qHTS assay to identify small molecule antagonists of the estrogen related receptor signaling pathway with the pleiotropic PPARgamma coactivator (PGC) (AID 1224821; calls by dose curve;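 also: lower luminescence signal means antagonism of PGC/ERR signalling; nearly all actives have a fitted effect of over 50% in size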)
# Conditions: ERR/PGC reporter cell line, luciferase, antagonist mode; series mostly up to 46.1 µM; activity change, negative = inhibition: at the top concentration
# Procedure, shortened: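 PGC/ERR reporter cells; 6 h pre-incubation 37 C/5% CO2; pin-tool compound in DMSO, 18 h 37 C; One-Glo added, 30 min RT; luminescence read. qHTS antagonist mode.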
row,Structure (SMILES),"activity change, negative = inhibition"
1,COc1ccc2[nH]c3c(c2c1)CCNC3,1.16% (inactive)
2,CCCN(CCC)C1CCc2ccc(O)cc2C1 (stereo unspecified),9.4% (inactive)
3,c1ccc2c(N3CCNCC3)cccc2c1,3.95% (inactive)
4,CC(=O)OCC1=C(C(=O)[O-])N2C(=O)[C@@H](NC(=O)CCC[C@@H](N)C(=O)[O-])[C@H]2SC1.[Zn+2],-0.755% (inactive)
5,CCCN(CCC)[C@@H]1CCc2cccc(O)c2C1,-5.25% (inactive)
6,Oc1ccc2c3c1O[C@H]1c4[nH]c5ccccc5c4C[C@@]4(O)C(C2)N(CC2CC2)CCC314 (stereo partly specified),-4.42% (inactive)
7,C[N+](C)(C)CC#CCOC(=O)Nc1cccc(Cl)c1,1.82% (inactive)
8,C=CCN1CCC23c4c5ccc(O)c4O[C@H]2C(=O)CC[C@@]3(O)C1C5 (stereo partly specified),-0.092% (inactive)
9,C[C@@H](N)Cc1cnc[nH]1,-0.878% (inactive)
10,O=C(O)Cc1cnc[nH]1,-2.8% (inactive)
11,O=[N+]([O-])c1ccc2nc(N3CCNCC3)ccc2c1,50.6% (inactive)
12,NC(C(=O)O)c1cc(=O)[nH]o1 (stereo unspecified),-2.32% (inactive)
13,CC(C)(O)[C@@H]1[C@H]2OC(=O)[C@@H]1[C@]1(O)C[C@H]3O[C@]34C(=O)O[C@H]2[C@]14C (tested in a mixture with another compound),4.52% (inactive)
14,CNCCc1ccc(O)c(O)c1,1.87% (inactive)
15,Cc1[nH]c2ccc(O)cc2c1CCN,-15.3% (inactive)
16,CN(N=O)c1ccc(O)c(O)c1,81.3% (inactive)
17,C#CCOC(=O)C1=CCCN(C)C1,85.4% (inactive)
18,NC(CP(=O)(O)O)C(=O)O (stereo unspecified),-0.544% (inactive)
19,NCCc1c[nH]c2ccc(C(N)=O)cc12,6.18% (inactive)
20,NC(CCP(=O)(O)O)C(=O)O (stereo unspecified),5.64% (inactive)
21,Cc1sc2ccccc2c1CC1=NCCN1,0.0589% (inactive)
22,CC(C)Oc1cccnc1N(C)C1CCN(Cc2ccccc2)CC1,-27.8% (inactive)
